# Screening results from PubChem.
# Rows were chosen to be rich in hits. Some 2.6% of all compounds tested hit in one or more screens of this group.
# p53 reactivator – mutant p53 re-activation in reporter cells. H1299 p53-A138V BP100-luciferase reporter, luminescence, 24 h. AID 504706. 0.063% of 320,000 active. Potency, µM (top dose mostly 92.2 µM), hits mostly activators; active = well fitted activation curve with a large enough effect; inconclusive = small, poorly fitted or top-dose-only effect; inactive = no such curve, though single readings can be large or run the other way; also: nearly all actives have a fitted effect of over 45% in size
#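 H1299 (p53-null), stable ts p53-A138V + BP100-Luc; 1000 cells/well, Opti-MEM/10% FBS; cpd 4 pt, 1:5; 24 h, 37 deg C, 5% CO2; detection reagent 10 min RT; luminescence.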
# KCNH2 3.1 block – blocks the human KCNH2 3.1 channel isoform | U2OS KCNH2 3.1, thallium flux FluxOr; active compounds read low | activity change, % (tested at about 1.8 µM) | 0.95% of 340,000 active;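 active = maximum activity change below -70%; inconclusive = maximum activity change from -70% to -50%; inactive = maximum activity change above -50%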;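 also: thallium influx rate constant from kinetic fluorescence after stimulation buffer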
#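 FluxOr-based Tl+ influx in U2OS cells transduced with KCNH2 3.1 virus; rate constants normalized to DMSO controls.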
# TRPV1 potentiator – enhances activation of the human vanilloid receptor TRPV1; TRPV1-expressing cells, Fluo-8 calcium influx, capsaicin EC20 potentiation; potentiation, % at 8.33 µM; 0.02% of 320,000 active; in the data active = potentiation above about 80%; inconclusive = between about 30% and that limit
# Target sequence (Q8NER1 whole entry, looked up): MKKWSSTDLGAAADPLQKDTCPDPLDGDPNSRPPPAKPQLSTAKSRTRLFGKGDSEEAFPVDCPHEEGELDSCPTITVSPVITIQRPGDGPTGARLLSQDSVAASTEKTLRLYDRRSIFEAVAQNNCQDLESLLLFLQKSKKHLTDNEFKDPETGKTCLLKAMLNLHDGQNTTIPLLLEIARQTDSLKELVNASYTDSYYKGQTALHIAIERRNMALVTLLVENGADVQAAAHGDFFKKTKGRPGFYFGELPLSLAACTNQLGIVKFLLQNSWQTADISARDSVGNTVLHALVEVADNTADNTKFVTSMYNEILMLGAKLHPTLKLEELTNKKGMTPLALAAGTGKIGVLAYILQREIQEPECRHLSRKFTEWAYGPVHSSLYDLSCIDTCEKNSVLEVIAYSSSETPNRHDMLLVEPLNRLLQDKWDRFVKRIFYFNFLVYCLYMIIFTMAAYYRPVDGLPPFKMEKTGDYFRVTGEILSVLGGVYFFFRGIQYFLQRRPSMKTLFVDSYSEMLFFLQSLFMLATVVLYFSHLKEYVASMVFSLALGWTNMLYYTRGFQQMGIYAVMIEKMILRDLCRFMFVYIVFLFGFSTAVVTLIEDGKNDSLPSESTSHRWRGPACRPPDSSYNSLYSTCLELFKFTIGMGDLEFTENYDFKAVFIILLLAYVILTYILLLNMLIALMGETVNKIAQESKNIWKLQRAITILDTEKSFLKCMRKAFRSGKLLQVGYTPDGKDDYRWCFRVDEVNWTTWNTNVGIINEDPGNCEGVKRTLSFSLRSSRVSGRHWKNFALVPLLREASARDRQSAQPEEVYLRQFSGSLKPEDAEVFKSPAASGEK
#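 Cells expressing TRPV1 were dye-loaded with Fluo-8 and read kinetically: 10 s baseline, 3 min after compound (agonist portion), then 2 min after EC20 capsaicin (allosteric enhancer portion). Calcium-bound dye fluorescence at 480/520 nm.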
# KCNH2 WT inh – KCNH2 (human, wildtype) channel inhibition; Q12809; U2OS, BacMam KCNH2, thallium flux FluxOr; active compounds read low; activity change, % at 1.84 µM; 0.37% of 340,000 active;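 active = maximum activity change below -70%; inconclusive = maximum activity change between -70% and -50%; inactive = maximum activity change above -50%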
#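 U2OS cells were transduced with wild-type KCNH2 virus (2.03 x 10^8 / mL) for 4 h at room temperature, then cultured overnight at 37 C. Thallium flux was read with FluxOr dye. Rate constants were normalized to DMSO controls.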
# TRPV1 ag – human TRPV1 agonism. Q8NER1. TRPV1-expressing cells, Fluo-8 calcium influx, agonist mode. activation, % at 8.33 µM. 0.19% of 320,000 active. AID 540275; in the data active = activation above about 80%; inconclusive = between about 30% and that limit
#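 TRPV1-expressing cells were cultured overnight at 35.5C and loaded with Fluo-8 calcium dye for 40 to 90 min at room temperature. After a 10 s baseline, compound was added and calcium influx was read kinetically for 3 min (ex 480/em 520 nm).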
# ClpP mod – qHTS Assay for Activators of ClpP; ATP-dependent Clp protease proteolytic subunit (Bacillus subtilis (strain 168)), P80244; 1.9% of 340,000 active; purified B. subtilis ClpP, FRET peptide cleavage, 20 min; Potency, µM (top dose mostly 57.5 µM); AID 651965, 2013; active = well fitted falling curve with a large enough effect; inconclusive = small, poorly fitted or top-dose-only effect; inactive = no such curve, though single readings can be large or run the other way; also: the source files actives as falling curves though it sought activators and does not explain the sign; nearly all actives have a fitted effect of over 65% in size
#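 Purified B. subtilis ClpP, 10 microg/mL final in Tris/HCl pH8 with KCl, BSA, glycerol and Tween-20, cleaved an Abz/nitrotyrosine-quenched decapeptide. Fluorescence (ex 320, em 430) was read at 0 and 20 min at room temperature. Delta was normalized to 5.8 microM ADEP and DMSO/no-enzyme controls.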
# Hits are given with their value; 0 = inactive; ? = inconclusive; - = no result given.
SMILES,p53 reactivator,KCNH2 3.1 block,TRPV1 potentiator,KCNH2 WT inh,TRPV1 ag,ClpP mod
Cc1ccccc1C=Nc1ccccc1C(N)=O,0,0,0,0,0,28µM
COc1ccccc1NC(=S)NCc1cccs1,0,0,0,0,0,13µM
Cc1ccc2c(c1)c1c(n2C)C(C(N)=O)CCC1 (stereo not drawn),?,0,0,0,0,?
CC1(C)Cc2c(C#N)c(NCCc3ccccc3)nc(-c3ccco3)c2CO1,0,0,0,0,0,28.2µM
COC(=O)COc1cc(OCC(=O)OC)c2c(C)c(Cl)c(=O)oc2c1,0,0,0,0,0,14µM
CCCCCCC[C@@H](C/C=C/CCC(=O)N(C)C/C(=C/Cl)C/C(=C\C(=O)N1C[C@H](O)CC1=O)OC)OC,0,0,-,0,-,0
O=C(Nc1nc(-c2ccccc2)cs1)c1ccc(N2CCOCC2)c([N+](=O)[O-])c1,?,0,0,0,0,0
CN(C)C(CNC(C(=O)Nc1ccc([N+](=O)[O-])cc1Br)c1ccccc1)c1ccccc1 (stereo not drawn),0,-85,0,0,0,-
O=C(Nc1ccc(C(=O)OCc2cc(=O)n3nc(C4CC4)sc3n2)cc1)c1cccc(F)c1,-,-,-,-,-,0
Clc1ccc(CO/N=C/c2c(-c3ccccc3)nc3n2CCS3)c(Cl)c1,0,0,0,0,0,35µM
COc1ccc(C[C@@H]2CN3C(=NC[C@@H]3C)N2C[C@H](C)NC(=O)CCC2CCCCC2)cc1,0,-84.3,0,-129.5,0,0
COc1cc(N(C)C)ccc1/C=C1\C=Cc2ccccc21,-,-,-,-,-,0
Brc1cccc(CN2CCCCCC2)c1,-,0,0,0,0,0
N=c1c2c(n(Cc3ccc(Cl)c(Cl)c3)c3c1CCC3)CCCC2,0,0,0,0,0,0
C[C@@H]1CNC(=O)c2c(C(=O)N[C@H](C)c3ccccc3)ncn21,-,0,-,0,-,0
Cc1ccccc1NC(=O)CN1C(=O)NC(C)(c2ccc3c(c2)OCO3)C1=O (stereo not drawn),0,0,0,0,0,16µM
CS(=O)(=O)N(Cc1ccc(C(=O)NN=C2CCCCCC2)cc1)c1ccccc1,0,0,0,0,0,31.6µM
Cc1nc2ccccc2cc1OCc1ccc(Cl)cc1,0,0,0,0,83,0
O=S(=O)(O)c1c(NS(=O)(=O)c2ccccc2)ccc2ccccc12,-,-,0,-,0,-
O=C(COc1ccc(Br)cc1CO)Nc1ccccc1F,0,0,0,0,0,10µM
Clc1ccc2nccnc2c1,-,-,-,-,-,0
Cc1nonc1C(=O)N/N=C/c1ccc(O)c(O)c1,?,0,0,0,0,28µM
Cc1nccn1CCC(=O)NC1CC(C)(C)Cc2c1cnn2-c1ccccc1 (stereo not drawn),-,0,-,0,-,0
CC(C)CNC(=O)CSc1nc2scc(-c3ccccc3)c2c(=O)[nH]1,0,0,0,0,0,22µM
O=C(Nc1ccccc1)N(CCCN1CCOCC1)Cc1cc2cc3c(cc2[nH]c1=O)OCCO3,0,0,0,0,0,32µM
SMILES,p53 reactivator,KCNH2 3.1 block,TRPV1 potentiator,KCNH2 WT inh,TRPV1 ag,ClpP mod
CCOC(CCNC(=O)c1cn(CC(C)C)c(=O)c2c1c1ccccc1n2C)OCC,0,0,0,0,0,-
C/C(=N\NC(=O)c1ccncc1)c1cccc(NC(=O)c2ccc(C(C)(C)C)cc2)c1,0,0,0,0,85,0
Cc1cc(N(C)C)cc(C)c1C=O,-,-,-,-,-,0
Cc1c(-c2ccc(Cl)cc2)c(=O)oc2c(CN3CCN(CCO)CC3)c(O)ccc12,-,-,-,-,-,0
CCc1cccc2c(C(O)(c3c[nH]c4c(CC)cccc34)c3c[nH]c4c(CC)cccc34)c[nH]c12,-,-,-,-,-,0
Cc1ccc(S(=O)(=O)NN2C(=O)c3ccccc3NC2(C)C)cc1,0,0,0,0,0,16µM
Cc1cc(C)cc(-n2ncc3c2CCCC3NC(=O)c2csnn2)c1 (stereo not drawn),0,0,0,0,0,0
COc1cc2c(cc1OC)CN(C(=O)c1sccc1C)CC2,0,0,0,0,0,28µM
COCCCn1c(=N)c(C(=O)NCc2ccco2)cc2c(=O)n3cccc(C)c3nc21,-,-,-,-,-,0
COc1ccc(-c2cc(C(=O)Oc3ccc([N+](=O)[O-])cc3)c3ccccc3n2)cc1,0,0,0,0,0,28.2µM
CCc1ccc(-c2csc(-c3c[nH]c4ccccc34)n2)cc1,20µM,0,0,0,0,?
O=S1(=O)CCOC[C@H](c2ccccc2)N1Cc1ccc(Cl)cc1Cl,-,-,-,-,-,0
COc1ccc(CCNC(=O)c2c(O)c3cc(OC)c(OC)cc3[nH]c2=O)cc1OC,-,0,-,0,-,0
O=C1NN(c2ccccc2)C(=O)C2C3C=CC(C4CC34)C12 (stereo not drawn),0,0,0,-147,0,0
O=C(O)CCC(=O)N1CCc2c([nH]c3ccccc23)C1C(F)(F)F (stereo not drawn),0,-85,0,0,0,0
Cc1cc(OCCCSc2nc(-c3ccc(C(C)(C)C)cc3)nc3cc(=O)[nH]n23)ccc1Cl,-,-,-,-,-,0
O=C(N/N=C/c1cn(-c2cccs2)nc1-c1ccccc1)c1ccc(O)cc1,0,0,0,0,0,0
COc1ccccc1/C=N/NC(=O)c1csc(C)c1C,0,-,0,0,0,0
O=C(Oc1cc(-c2ccccc2)no1)c1ccc(Cl)cc1,0,0,0,0,0,40µM
O=C(COC(=O)c1cnc(Cl)c(Cl)c1)Nc1ccc(S(=O)(=O)N2CCCC2)cc1,0,-97,0,0,0,-
COc1cc(OC)c(NC(=S)NCc2ccc(F)cc2)cc1Cl,0,-107,0,0,0,-
Cc1ccc(C)c(C(O)c2ncc(-c3ccccc3F)[nH]2)c1 (stereo not drawn),-,-,-,-,-,0
COc1ccc(C(=O)N2CCC3(CC2)NCCc2[nH]cnc23)cc1,0,-83.9,0,-,0,0
COc1ccc(CN2C(=O)c3cccnc3C2Nc2cc(Cl)ccc2OC)cc1 (stereo not drawn),0,0,0,0,0,0
Cc1cc(C)nc(S/C=C/C(=O)c2ccccc2F)n1,0,0,0,0,0,35µM
SMILES,p53 reactivator,KCNH2 3.1 block,TRPV1 potentiator,KCNH2 WT inh,TRPV1 ag,ClpP mod
Cc1cc2nc(C3CCN(CC4COc5ccccc5O4)CC3)[nH]c2cc1C (stereo not drawn),0,-79,0,-73,0,0
Cc1nn2c(=O)cc(CSCC(=O)Nc3ccccc3F)nc2s1,0,-141.6,0,0,0,0
CC(CN1CCOCC1)OC(=O)c1ccccc1 (stereo not drawn),0,0,-,0,-,0
COc1ccc(NC(=O)C[C@H]2C(=O)N(c3ccc(OC)cc3)C[C@@H]2C)cc1,-,0,-,0,-,0
CC(C)c1ccc(-c2noc(SCC(=O)N(C)c3ccc(F)cc3)n2)cc1,-,-,-,-,-,0
COc1ccc(NC(=O)c2c(NC(=O)Cc3ccccc3)sc3c2CCCC3)cc1,-,-,0,-,0,28µM
COc1ccc(Br)cc1CN(C)CC(=O)Nc1ccccc1Cl,0,0,0,0,0,28.2µM
COc1ccc(C[C@H]2CN3C(=NC[C@H]3Cc3ccccc3)N2CCNC(=O)CCC2CCCCC2)cc1,0,?,0,-107.2,0,0
